# The panel holds about 83,000 compounds, 20% with a hit somewhere; the sample as a whole holds those more often.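 Compound tested at a single concentration for 48 hours in 96-well plates; a percent growth value below 10 was scored as active.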 Values without a mark were called inactive. Activity calls are given as the source filed them.
# Experiments:
# Experiment in all cases: NCI-60 one-dose screen, 48 h (100 = growth as untreated, 0 = no growth, -100 = all killed)
# Conditions in all cases: 10 µM unless noted
# SR leukemia = tested on: SR leukemia
# RPMI-8226 leukemia = tested on: RPMI-8226 leukemia
# OVCAR-8 ovarian = tested on: OVCAR-8 ovarian
# OVCAR-5 ovarian = tested on: OVCAR-5 ovarian
# OVCAR-4 ovarian = tested on: OVCAR-4 ovarian
# SK-OV-3 ovarian = tested on: SK-OV-3 ovarian
# IGROV1 ovarian = tested on: IGROV1 ovarian
# OVCAR-3 ovarian = tested on: OVCAR-3 ovarian
# HS 578T breast = tested on: HS 578T breast
# NCI/ADR-RES ovarian = tested on: NCI/ADR-RES ovarian
SMILES,growth (SR leukemia),growth (RPMI-8226 leukemia),growth (OVCAR-8 ovarian),growth (OVCAR-5 ovarian),growth (OVCAR-4 ovarian),growth (SK-OV-3 ovarian),growth (IGROV1 ovarian),growth (OVCAR-3 ovarian),growth (HS 578T breast),growth (NCI/ADR-RES ovarian)
C=C1CCC2C3(C)COC(c4ccccc4)OC3CCC2(C)C1CC(NCc1ccccc1)C1=CCOC1=O (stereo not given),68.6%,34.1%,82.9%,87.5%,82.8%,79.9%,90.6%,83%,78%,77.7%
O=C(Cn1c(/C=C/c2ccccc2)nc2ccccc2c1=O)Nc1ccc(Cl)cc1,87.6%,86.8%,58.3%,68.7%,-22.4% (active),40.2%,67.7%,29.2%,37.8%,66.6%
C#C[C@]1(O)CC[C@H]2[C@@H]3CC=C4c5sc(-c6ccc([N+](=O)[O-])cc6)nc5CC[C@]4(C)[C@H]3CC[C@@]21C,1.72% (active),-10.7% (active),11.3%,12.5%,46.5%,53%,26.4%,-25.2% (active),29.6%,25.7%
O=C(C1=CNC(=S)NC1c1ccc(O)cc1)c1cc2ccccc2oc1=O (stereo not given),75.5%,88.7%,100%,109%,96.1%,93.2%,108%,101%,97.8%,106%
OCNc1ccc(-n2cnc3cc(-c4ccc(O)cc4)ccc32)cc1C(F)(F)F,25.3%,24.1%,16%,34.4%,55%,54.7%,44%,15.9%,11.2%,17.2%
COc1ccc(-c2nc3cc(C)ccc3n2CC(=O)N=Nc2c(O)[nH]c3ccc(OC)cc23)cc1,-21.1% (active),-14.7% (active),-68.8% (active),-48.2% (active),-58.1% (active),-17.7% (active),-17.3% (active),-71.8% (active),-23.4% (active),-56.1% (active)
Cn1cc(-c2cc3nc(-c4cn(C)c5ncccc45)cc(N)n3n2)c2cc(Cl)ccc21,-54.7% (active),-13.9% (active),-41.4% (active),0.37% (active),-16.5% (active),-67.7% (active),-82.7% (active),-75% (active),-29.7% (active),-43.6% (active)
Cc1ccc(-n2c(-c3cc4ccccc4nc3Cl)noc2=O)cc1,31.8%,81.2%,94.4%,98.1%,92.5%,80.1%,90.9%,99.8%,80.9%,52.3%
S=c1c2ccccc2nc2n1CCc1c-2[nH]c2ccccc12,67.7%,89.5%,28.6%,86.8%,50.3%,42.2%,48.2%,67.2%,8.23% (active),49.6%
COc1ccc(NC(=O)Cn2c(O)c(N=Nc3ccc(S(N)(=O)=O)cc3)c3ccccc32)cc1,83.8%,71.6%,24.5%,65.9%,82.2%,30.3%,34.4%,50.7%,80.7%,93.8%
Cc1cc(=O)oc2cc(OCCCCOc3ccc(/C=C/C(=O)Nc4ccccc4N)cc3)ccc12,56.4%,18.7%,85.2%,84.8%,73.1%,92.1%,81.7%,64.9%,118%,74.3%
CC(=O)Nc1ccc(-c2nc3cc(-c4ccc(O)cc4)ccc3n2C)cc1,23.1%,41.3%,54.8%,74.2%,54.5%,94.5%,34.8%,49%,66.1%,55.3%
CC(=O)Nc1ccc(C(=O)NC(=S)Nc2ccc(S(N)(=O)=O)cc2)cc1,105%,105%,94.6%,96.5%,84.9%,101%,92.3%,97.7%,94.5%,95.9%
CCCn1cc(-c2nc(Nc3ccc(C(=O)NCCCCNc4cccc5c4C(=O)N(C4CCC(=O)NC4=O)C5=O)cc3)nc3[nH]ccc23)cn1 (stereo not given),25.1%,17.5%,6.6% (active),54.2%,9.82% (active),24.8%,7.36% (active),36.3%,6.24% (active),95.6%
C=C1CCC2C3(C)COC(c4cccs4)OC3CCC2(C)C1CC(Sc1ccccc1)C1=CCOC1=O (stereo not given),46.1%,16.1%,66%,102%,83.6%,131%,95.5%,86.1%,112%,2.64% (active)
COc1ccc(/C=N/NC(=O)Cn2nc(Cc3ccc(OC)cc3)c3onc(C)c3c2=O)cc1,53.4%,53.7%,45%,52.2%,-9.28% (active),25.9%,77.6%,50.8%,36.3%,40.6%
O=c1onc(-c2cc3ccccc3nc2Cl)n1-c1cccc2ccccc12,16.8%,40.6%,51.4%,94.8%,38.6%,34.4%,61.8%,64%,30%,15.2%
Nc1nnc(-c2c[nH]c3ncc(Br)cc23)c(-c2c[nH]c3ccc(F)cc23)n1,13.6%,33.7%,39%,48.6%,59.6%,80.5%,37.4%,33.2%,28%,70.7%
CCCCSc1nc(Nc2ccc(S(N)(=O)=O)cc2)c(C#N)c(-c2ccc(Cl)cc2)n1,19.4%,52.7%,-2.51% (active),51.5%,2.66% (active),30.4%,37.5%,54.1%,64.8%,16.4%
Cc1ccc(-c2nc(C#N)c(S(=O)(=O)N3CCN(S(=O)(=O)c4ccc(Cl)cc4)CC3)o2)cc1,47.3%,97%,82.2%,105%,86.8%,87.2%,95.8%,114%,65.2%,91%
CC(C)C(C(=O)O)n1c(O)c(/C=C2/C=c3cc4c(cc3=NC2=O)OCO4)sc1=S (stereo not given),90.5%,109%,105%,110%,108%,129%,109%,107%,99.8%,98.2%
Cc1cccc(Nc2nc3ccccc3nc2/C=C/c2ccc(F)cc2)c1,87.2%,91.8%,85.1%,101%,88.9%,105%,75.3%,108%,83.8%,91.1%

SMILES,growth (SR leukemia),growth (RPMI-8226 leukemia),growth (OVCAR-8 ovarian),growth (OVCAR-5 ovarian),growth (OVCAR-4 ovarian),growth (SK-OV-3 ovarian),growth (IGROV1 ovarian),growth (OVCAR-3 ovarian),growth (HS 578T breast),growth (NCI/ADR-RES ovarian)
COc1cccc(-c2nc(Nc3ccc(S(N)(=O)=O)cc3)c3ccccc3n2)c1,23.6%,6.94% (active),35.5%,72.5%,35.1%,73.5%,42.4%,22.9%,44%,26.4%
Brc1ccc(N/N=C/c2c[nH]c3ccc(Br)cc23)nc1,-26.2% (active),-17.2% (active),3.48% (active),-25.8% (active),19.6%,-12.7% (active),-25.6% (active),-2.41% (active),-17.2% (active),-24.5% (active)
COc1c(F)ccc(C(=O)Nc2ccc3nc(NC(=O)C4CCCN(S(=O)(=O)c5ccc(Cl)cc5)C4)sc3c2)c1F (stereo not given),44.8%,53.8%,97.2%,97%,86.2%,97.2%,72.9%,92%,60.2%,74%
COc1ccc(/C=C/c2nc3ccccc3c(=O)n2CC(=O)Nc2ccc(OC)cc2)cc1,79.5%,76.4%,59.1%,95.6%,9.1% (active),79.3%,94.2%,62.5%,56.2%,75.7%
CCCCCCCCOc1cccc(S(=O)(=O)Nc2ccc(C)cc2C(=O)O)c1,90%,64.5%,95.6%,114%,90.1%,108%,99.7%,102%,106%,97.6%
O=C(c1ccc(Cl)cc1)c1ccc(OCCCN2CCN(c3ccncc3)CC2)cc1,-32% (active),10.2%,75.7%,69%,47.3%,34.8%,67.3%,56.4%,53.7%,50%
Cn1cc(-c2cc3nc(-c4cn(C)c5ncc(Br)cc45)cc(N)n3n2)c2ccccc21,-20.7% (active),-2.62% (active),-10.9% (active),-49.5% (active),20%,-24% (active),-23.8% (active),-18.5% (active),-19.7% (active),-23.5% (active)
CN(C)CCCNC(=O)c1cc(NC(=O)c2cc(NC(=O)c3ccc(/C=C/c4ccccc4)cc3)cn2C)cn1C,-30.3% (active),-0.0203% (active),35.7%,105%,58.4%,88.7%,78.3%,51.6%,94.6%,91.6%
C#CCOc1ccc(/C=N/Nc2nc(-c3ccc(Cl)cc3)cs2)cc1OC,22.2%,38.5%,51.7%,86.9%,54.2%,88.2%,88.1%,69.1%,81.1%,46%
COc1ccc2[nH]c(O)c(N=NC(=O)COc3ccc(NC(=O)Nc4ccccc4)cc3)c2c1,52.8%,80%,9.54% (active),72.3%,19.7%,42.3%,60.7%,65.5%,14%,110%
O=c1oc2ccccc2cc1-c1csc(N2N=C(c3ccccc3)CC2c2ccc(N3CCOCC3)cc2)n1 (stereo not given),94.5%,102%,104%,132%,105%,69.9%,123%,117%,,105%
COc1c(F)ccc(C(=O)Nc2ccc3nc(NC(=O)C4CCCN(S(=O)(=O)c5ccc(C#N)cc5)C4)sc3c2)c1F (stereo not given),74.4%,70.1%,111%,103%,86.3%,103%,97.1%,102%,79.1%,96.1%
Cn1cc(-c2cc(N)n3nc(-c4c[nH]c5ccccc45)cc3n2)c2cccnc21,-32.9% (active),-28.5% (active),27.5%,30.2%,28.4%,89.9%,28.1%,12.6%,82.7%,27.7%
CN1C(=O)/C(=C/c2ccc(C(=O)Nc3ncc(Cc4ccc(Cl)cc4Cl)s3)cc2)SC1=S,28.8%,36.3%,39.3%,46.3%,53.6%,53.3%,47.2%,12.9%,44.3%,-11.8% (active)
CC(C)CCNC(=O)N/C(N)=N/c1nc2ccccc2s1,34.4%,38.2%,70.7%,93%,48.7%,87.9%,76.6%,80.4%,,56.6%
Cc1ccc(-c2nc(C#N)c(S(=O)(=O)N3CCN(S(=O)(=O)c4ccccc4)CC3)o2)cc1,-48.1% (active),-24.5% (active),1.2% (active),19.5%,-1.2% (active),115%,-63.6% (active),1.2% (active),,4.76% (active)
Cc1ccc(S(=O)(=O)c2nc(S(=O)(=O)c3ccc(C)cc3)c(N3CCN(C)CC3)s2)cc1,16.1%,52.2%,48%,94.1%,62.5%,124%,77.1%,46.1%,81.1%,44.4%
O=C1Nc2cc(Cl)ccc2/C1=C/c1cccc(OCc2ccccn2)c1,-0.484% (active),-5.52% (active),-21% (active),-7.05% (active),49.1%,52.1%,17.2%,23.5%,,-16.7% (active)
O=C1CCCc2cc(OCC(=O)N3CCCCC3)ccc2N1,104%,101%,104%,123%,103%,111%,121%,110%,105%,109%
NS(=O)(=O)c1ccc(N=Nc2c(O)n(CC(=O)Nc3ccccc3Cl)c3ccccc23)cc1,26.9%,29%,1.19% (active),56.3%,53%,36.7%,18%,21.3%,50.5%,30.4%
O=C(N=Nc1c(O)[nH]c2ccc(Cl)cc12)c1ccc2nc(-c3ccccc3)[nH]c2c1,15.3%,70.1%,20.8%,106%,38.2%,91%,75.4%,109%,,90%
Cn1cc(-c2cc3nc(-c4c[nH]c5ccc(Br)cc45)cc(N)n3n2)c2ccccc21,2.66% (active),-10.1% (active),-85.1% (active),-86.1% (active),-57% (active),-66.5% (active),-57.2% (active),-40% (active),-22.5% (active),-32.8% (active)

# — PubChem BioAssay (NCI)
